The source of these data is the supplement of paper PMC3414501.

Experiment [1] deals with S. cerevisiae SK1 pCDA2-eGFP (USY613), sporulating. Kind of experiment: CDA2-GFP sporulation assay sensitivity score (z-score vs DMSO controls); higher = stronger inhibition of sporulation, active = hit call of the paper.
Experiment [2] has as its system S. cerevisiae AD1-9 (efflux-pump deficient), vegetative growth in YPD. As to the kind of experiment: growth sensitivity score (doubling time z-score vs DMSO controls); higher = slower growth, strongly negative scores also mark growth inhibition (complete suppression), active = hit call of the paper. The procedure, abridged: (§1)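 Optical density of Saccharomyces cerevisiae cultures in microtiter plates was followed every 15 min for 24 hours after seeding at an OD600 of 0.065. Eight solvent-only wells were run per experiment. Growth sensitivity scores were found by subtracting the solvent-only mean from the compound mean and dividing by the solvent-only standard deviation.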

For experiment [3], the system named is S. cerevisiae BY4741 (wild-type), vegetative growth in YPD. The experiment is described as above. The method, boiled down:
as §1

[4] abbreviates: stock concentration (mM, diluted 1:100): 9.8.
The mark [5] stands for this setting: stock concentration (mM, diluted 1:100): 8.6.
Setting [6] is: stock concentration (mM, diluted 1:100): 10.
Setting [7] is: stock concentration (mM, diluted 1:100): 10.1.
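For CDA2-GFP sporulation assay sensitivity score (z-score vs DMSO controls) in this document: active if sensitivity score above 5.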

`CN1CC[C@]2(c3cccc(O)c3)Cc3nc4ccccc4cc3C[C@H]2C1`: in experiment [1] (setting [4]), the “CDA2-GFP sporulation assay sensitivity score” value was 5.85 (inactive). The growth sensitivity score in experiment [2] (setting [4]) was -2.02; in experiment [3] (setting [4]), 0.13 (inactive).
In the case of `CCOC(=O)C1(c2ccccc2)CCN(CCC(C#N)(c2ccccc2)c2ccccc2)CC1` [Diphenoxylate], the “CDA2-GFP sporulation assay sensitivity score” value in experiment [1] (setting [5]) was 1.47 (inactive). In addition, the results for the growth sensitivity score in experiment [2] (setting [5]) and in experiment [3] (setting [5]) were 5.75 (active) and -0.94 (inactive), respectively.
`c1ccc2c3c([nH]c2c1)CNCC3` [Tryptoline]: the “CDA2-GFP sporulation assay sensitivity score” value in experiment [1] (setting [6]) was 11.7 (active). For the same molecule, the growth sensitivity score in experiment [2] (setting [6]) was -1.27 (inactive); in experiment [3] (setting [6]) it was -1.07 (inactive).
Taken in the same sequence, the figures for `CC(C)[C@]12O[C@H]1[C@@H]1O[C@]13[C@]1(O[C@H]1C[C@H]1C4=C(CC[C@@]13C)C(=O)OC4)[C@@H]2O` [Triptolide] were -1.02 (inactive), -2.17 and -0.92 (inactive).
With `C[C@]12CCC(=O)C[C@@H]1CC[C@@H]1[C@@H]2CC[C@@]2(C)[C@H]1CC[C@]2(C)O` [Mestanolone], the “CDA2-GFP sporulation assay sensitivity score” value in experiment [1] (setting [7]) is 0.79 (inactive). Moreover, the figures for the growth sensitivity score in experiment [2] (setting [7]) and in experiment [3] (setting [7]) were 2.2 (active) and -0.15 (inactive), respectively.
For the molecule `Oc1cc2c(cc1O)[C@H]1c3ccccc3CN[C@@H]1CC2`, in experiment [1] (setting [6]), the “CDA2-GFP sporulation assay sensitivity score” value is -1.42 (inactive). Besides, the growth sensitivity score in experiment [2] (setting [6]) was 0.66 (inactive); in experiment [3] (setting [6]), 0.31 (inactive).
In the case of `C[C@]12C/C(=C/O)C(=O)C[C@@H]1CC[C@@H]1[C@@H]2CC[C@@]2(C)[C@H]1CC[C@]2(C)O` [Oxymetholone], the “CDA2-GFP sporulation assay sensitivity score” value in experiment [1] (setting [7]) was 1.28 (inactive). In experiment [3] (setting [7]), the growth sensitivity score is 9.13 (active).
`O=c1c2ccccc2[se]n1-c1ccccc1` [Ebselen] returned a growth sensitivity score in experiment [2] (setting [6]) of -16.9.
On to `c1cncc([C@@H]2CCCN2)c1` [Nornicotine], for which the “CDA2-GFP sporulation assay sensitivity score” value in experiment [1] (setting [6]) was 2.1 (inactive). Besides, the growth sensitivity score was -0.25 (inactive) in experiment [2] (setting [6]) and 0.91 (inactive) in experiment [3] (setting [6]).
